# The supplement of paper PMC9694430
# Experiments:
# Assay in all cases: thermal shift delta Tm vs DMSO control; higher = stronger stabilization (binding)
# Settings in all cases: 12.5 µM; protein concentration 2 µM
# [1] = tested on: LOC_OS01G01410-cb001
# Procedure, shortened: (§1)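 Rice kinase domain constructs were expressed in E. coli, purified, and tested by differential scanning fluorimetry with compound added in DMSO. Each well of a 96-well plate held 19.5 μl of 2 μM kinase in 100 mM potassium phosphate pH 7.5, 150 mM NaCl, 10% glycerol and 5 × SYPRO Orange, and fluorescence was read from 25°C to 95°C at 0.05°C/s. The melting temperature shift is the mean of triplicates, taken against protein with DMSO alone after Boltzmann fitting.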
# [2] = tested on: LOC_OS01G02750-cb003
# Procedure, shortened: as §1
# [3] = tested on: LOC_OS01G10900-cb004
# Procedure, shortened: as §1
# [4] = tested on: LOC_OS01G13800-cb001
# Procedure, shortened: as §1
# [5] = tested on: LOC_OS01G14860-cb001
# Procedure, shortened: as §1
# [6] = tested on: LOC_OS01G21960-cb002
# Procedure, shortened: as §1
# [7] = tested on: LOC_OS01G39600-cb002
# Procedure, shortened: as §1
# [8] = tested on: LOC_OS01G48390-cb002
# Procedure, shortened: as §1
# [9] = tested on: LOC_OS01G51400-cb002
# Procedure, shortened: as §1
# [10] = tested on: T1, LOC_OS01G52050-cb004
# T1 sequence (whole entry): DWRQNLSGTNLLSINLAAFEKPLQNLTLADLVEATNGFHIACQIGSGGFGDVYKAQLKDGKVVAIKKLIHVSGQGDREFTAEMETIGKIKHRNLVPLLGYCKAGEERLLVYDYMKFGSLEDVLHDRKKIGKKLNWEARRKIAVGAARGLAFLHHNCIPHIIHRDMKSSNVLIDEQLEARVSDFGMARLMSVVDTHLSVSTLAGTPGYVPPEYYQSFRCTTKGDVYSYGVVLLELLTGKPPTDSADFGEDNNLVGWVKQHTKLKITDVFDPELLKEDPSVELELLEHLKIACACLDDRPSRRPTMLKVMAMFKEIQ
# Procedure, shortened: as §1
Structure (SMILES),thermal shift delta Tm [1],thermal shift delta Tm [2],thermal shift delta Tm [3],thermal shift delta Tm [4],thermal shift delta Tm [5],thermal shift delta Tm [6],thermal shift delta Tm [7],thermal shift delta Tm [8],thermal shift delta Tm [9],thermal shift delta Tm [10]
Cc1cccc(CC(=O)N2CCc3c2ccc(-c2cn(C)c4ncnc(N)c24)c3F)n1,1.17 °C,6.31 °C,2.32 °C,-0.12 °C,0.28 °C,0.3 °C,0.17 °C,-0.13 °C,0.48 °C,1.35 °C
O=C1NC(=O)/C(=C/c2ccc3c(c2)OC(F)(F)O3)S1,0.72 °C,0.45 °C,0.16 °C,0.44 °C,0.39 °C,1.11 °C,0.17 °C,0.77 °C,0.53 °C,0.79 °C
Cn1ncc(Cl)c1-c1cc(C(=O)N[C@H](CN)Cc2cccc(F)c2)sc1Cl,0.78 °C,2.36 °C,0.19 °C,-0.25 °C,0.67 °C,0.59 °C,-0.1 °C,0.28 °C,0.18 °C,0.5 °C
CC1(C)C=Cc2c(ccc3c2OC[C@@H](c2ccc(O)cc2O)C3)O1 [Glabridin],0.95 °C,3.18 °C,2.07 °C,0.08 °C,1.32 °C,1.14 °C,2.12 °C,1.81 °C,1.35 °C,4.83 °C
NC(=O)c1ccc(N(C(N)=O)c2c(F)cccc2F)nc1-c1ccc(F)cc1F,0.34 °C,0.53 °C,0.19 °C,-0.47 °C,-0.12 °C,0.57 °C,-1.78 °C,0.07 °C,0.14 °C,-0.21 °C
Cc1ncc(CCCN(C)C)cc1Nc1ncc2c(n1)-c1ccc(C(F)(F)F)cc1NC(=S)C2,0.62 °C,1.24 °C,-0.4 °C,0.18 °C,0.59 °C,0.78 °C,-0.18 °C,1.07 °C,0.38 °C,1.48 °C
C=CC(=O)N1CC[C@@H](Oc2nc(Nc3ccc(N4CCC(N5CCN(C)CC5)CC4)cc3)c(C(N)=O)nc2CC)C1 [Naquotinib(ASP8273)],5.21 °C,1.59 °C,4.44 °C,-0.4 °C,4.17 °C,2.68 °C,1.51 °C,3.38 °C,-0.03 °C,2.34 °C
CCN1/C(=C/C(C)=O)Sc2ccc(OC)cc21,0.21 °C,0.62 °C,0.24 °C,0.6 °C,1.92 °C,1.17 °C,-0.62 °C,0.54 °C,0.02 °C,-0.01 °C
Cc1c(NC(=O)OC[C@@H]2COCCN2)cn2ncnc(Nc3ccc4c(cnn4Cc4cccc(F)c4)c3)c12,0.88 °C,-0.18 °C,0.06 °C,0.7 °C,0.19 °C,0.52 °C,0.91 °C,0.07 °C,0.14 °C,0.23 °C
Nc1ccc(C(=O)Nc2cccc(-c3nc(N4CCOCC4)c4oc5ncccc5c4n3)c2)cn1,1.9 °C,1.58 °C,1.27 °C,0.49 °C,0.58 °C,0.56 °C,0.13 °C,0.28 °C,0.29 °C,0.45 °C
CCn1c(=O)c(-c2cc[nH]n2)cc2c(C)nc(N)nc21,0.43 °C,1.06 °C,0.44 °C,0.27 °C,0.44 °C,0.65 °C,0.24 °C,0.13 °C,-0.16 °C,0.21 °C
CCn1nc(C2CCN(C(=O)CCO)CC2)nc1-c1cnc(N)c(-c2nnc(C(C)(C)C)o2)n1,0.39 °C,0.51 °C,0.81 °C,0.46 °C,2.91 °C,1.09 °C,2.31 °C,0.07 °C,-0.09 °C,1.14 °C
C=CC(=O)Nc1cccc(Sc2nc(Nc3ccc(N4CCN(C)CC4)cc3)ncc2Cl)c1,3.81 °C,1.58 °C,5.27 °C,-0.1 °C,1.89 °C,0.88 °C,6.99 °C,7.06 °C,1.43 °C,4.22 °C
CCN(CC)CCNC(=O)c1c(C)[nH]c(/C=C2\C(=O)Nc3ccc(-c4csc(-c5ccccc5)n4)cc32)c1C [Amcasertib (BBI503)],3.77 °C,0.02 °C,5.39 °C,-0.01 °C,1.64 °C,1.66 °C,4.12 °C,-0.28 °C,0.02 °C,-0.1 °C
CN1c2ccccc2C(=O)Nc2cnc(Nc3ccc(N4CCC(O)CC4)cc3)nc21,0.94 °C,1.24 °C,3 °C,-0.58 °C,0.36 °C,0.64 °C,0.1 °C,0.29 °C,0.1 °C,0.63 °C
C=CC(=O)Nc1cc(Nc2nccc(-c3cn(C)c4ccccc34)n2)c(OC)cc1N(C)CCN(C)C [Osimertinib (AZD9291)],0.41 °C,0.94 °C,0.45 °C,-0.53 °C,0.01 °C,0.34 °C,0.02 °C,-0.33 °C,0.43 °C,0.11 °C
Cc1cn(-c2cc(NC(=O)c3ccc(C)c(Nc4nccc(-c5cccnc5)n4)c3)cc(C(F)(F)F)c2)cn1 [Nilotinib (AMN-107)],1.05 °C,0.56 °C,0.78 °C,-0.11 °C,0.32 °C,0.28 °C,0.67 °C,0.45 °C,0.48 °C,-0.02 °C
O=c1cc(N2CCOCC2)oc2c(-c3cccc4c3sc3ccccc34)cccc12,-0.61 °C,-1.71 °C,3.77 °C,-1.29 °C,0.08 °C,-0.64 °C,-1.62 °C,-0.49 °C,-1.28 °C,-0.72 °C
Cc1ccc(F)c(NC(=O)Nc2ccc(-c3cccc4[nH]nc(N)c34)cc2)c1 [Linifanib (ABT-869)],3 °C,3.87 °C,1.34 °C,0.36 °C,2.29 °C,1.08 °C,2.02 °C,4.44 °C,0.54 °C,6.66 °C
CNC(=O)c1ccc(-c2cnc3ncc(Cc4ccc5ncccc5c4)n3n2)cc1F,0.07 °C,0.51 °C,0.48 °C,-0.08 °C,0.29 °C,0.73 °C,-0.03 °C,0.24 °C,-0.03 °C,0.32 °C
